Experiment [1] can be described thus: AP1 Signaling Pathway (AID 357). Further: on the % scale 0 is the no-effect control and ±100 the full control effect. In short, it runs like this: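 ME-180 cells with beta-lactamase reporter under AP-1 response element, stimulated with EC50 EGF; compounds tested in titration series, 5 h at 37 °C. CCF4 substrate added 2.5 h at room temperature; 460/530 nm emission ratio gave %activity and AC50.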
The target of experiment [2] is Cytochrome P450 1A2 (Homo sapiens) (UniProt P05177). Put plainly: p450-cyp1a2 (AID 410; calls by dose curve; further: potency means the concentration at half of the fitted maximal effect;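 on activity change, negative = inhibition: -100% = full effect of reference inhibitor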). The gist of the method: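 Read-out is luminescence from luciferin produced by CYP1A2 demethylation of Luciferin-ME (100uM, at Km). Detection reagent stopped the 60 min NADPH-dependent reaction; signals were normalized to 57 uM furafylline.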
Experiment [3] can be described thus: NFAT Signaling Pathway (AID 444).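 Further: carbachol stimulus at about its EC50 of 1 µM final; on the % scale 0 is the no-effect control and ±100 the full control effect.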 As to conditions: Jurkat NFAT-bla M1, carbachol, beta-lactamase ratio, 5 h; at 17.2 µM (top of the series). The gist of the method:
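Jurkat cells with NFAT-driven β-lactamase reporter and co-expressed M1 receptor, stimulated with carbachol (final 1 uM, ~EC50), compound titration, 5 h at 37 °C. CCF4 loaded 1 h at RT; 460/530 nm ratio gave %activity and AC50.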

Experiment [4] is described as follows: Stat Signaling Pathway (AID 446).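 Further: ME-180 cervical cancer cells given 40 pM IL-6 alongside compound; SIE-controlled beta-lactamase reporter measured as 460/530 nm FRET emission ratio; on the % scale 0 is the no-effect control and ±100 the full control effect.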 The gist of the method: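 Overnight-plated ME-180 cells bearing a STAT Inducible Element beta-lactamase reporter; 5 h co-exposure to compound and 40 pM IL-6; values normalized to 300 pM IL-6 and 125 nM JAK inhibitor controls.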
In experiment [5] the target is Glucocorticoid receptor (Homo sapiens) (UniProt P04150). Description: GR-GFP Redistribution (AID 450;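 active means compounds whose dose series gives a full or clear partial fitted curve of increased nuclear translocation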; further: potency means the concentration at half of the fitted maximal effect). As to conditions: U2OS GR-GFP nuclear translocation, laser cytometry, 2 h.
For experiment [6] the target is unchanged. Put plainly: GR-EFC Redistribution (AID 451; calls by dose curve; further: potency means the concentration at half of the fitted maximal effect). As to conditions: CHO-K1 GR-EFC translocation, beta-gal luminescence, 2 h. In short, it runs like this: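 CHO-K1 cells expressing nuclear EA and GR-ED fragments of b-gal; compounds titrated up to 46 uM final, 2 h at 37 C. GR nuclear translocation read as complemented b-gal luminescence after 1 h RT detection.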

Experiment [7] deals with Mitogen-activated protein kinase 10 (Mus musculus) (UniProt Q61831). Put plainly: JNK3 AlphaScreen Assay (AID 530).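 Further: kinase came from lysate of stimulated human HepG2 cells; signal reports phosphorylation of biotinylated GST-cJun 1-79 at Ser73 with 10 µM ATP; on the % scale 0 is the no-effect control and ±100 the full control effect.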 The gist of the method:
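HepG2 lysate (IL-1b/TNFa pre-activated) + biotin-GST-cJun 1-79 + anti-pSer73 cJun; cpd titration, 15 min RT; ATP 10 uM start; Tris pH 7.6, MgCl2, DTT, vanadate; beads in EDTA buffer; AlphaScreen.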

The target in experiment [8] is 3',5'-cyclic-AMP phosphodiesterase 4B (Homo sapiens) (UniProt Q07343). Description: qHTS Assay for Inhibitors of PDE-IV (AID 607; active means well fitted activation curve with a large enough effect in the main read-out, with a control signal flat, not every such curve was filed as active; further: % of control where 0% means no effect). In short, it runs like this:
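Live HEK293 cells with a modified cyclic nucleotide-gated (CNG) channel report intracellular cAMP via membrane-potential dye fluorescence (ex 535/em 590 nm). Endogenous PDE-IV was targeted. Compounds were tested at up to 22.9 uM final; RO 20-1724 100 uM served as control.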

Experiment [9] can be described thus: qHTS Assay for Lipid Storage Modulators (AID 1519; calls by dose curve). Conditions: Drosophila S3 cells, BODIPY lipid droplet/cell ratio, laser cytometry, cells loaded with oleic acid; for activity change, negative = inhibition: at 25.7 µM (top of the series). The gist of the method: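 Cells seeded at 5,000 per well were treated with compounds over a concentration series and loaded with oleic acid (400 uM, as added). Lipid droplet fluorescence (488 nm excitation, 500-530 nm channel) was read by laser-scanning cytometry and normalized to 20 uM Triacsin C.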
A general note: qHTS replaces the single test concentration by a dilution series.

In experiment [10] the target is Ubiquitin carboxyl-terminal hydrolase 1 (Homo sapiens) (UniProt O94782). Put plainly: Inhibitors of USP1/UAF1: Pilot qHTS (AID 504865; active means well fitted curve in the direction sought with a large enough effect; an effect the other way counts as inactive or inconclusive; further: nearly all actives have a fitted effect of over 35% in size; further: potency means the concentration at half of the fitted maximal effect). The gist of the method: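 1nM USP1/UAF1 + cpd, 15 min RT; start w/ Ub-Rho 150nM final; kinetic FL 480/540 nm, 6 reads q60 s. Buffer 50mM HEPES pH 7.8, 0.5mM EDTA, 1mM TCEP, 0.01% Tween-20, 0.1 mg/ml BSA.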
In experiment [11] the target is Cytochrome P450 3A4 (Homo sapiens) (UniProt P08684). Put plainly: qHTS Assay for Activators of Cytochrome P450 3A4 (AID 885; active means well fitted curve in the direction sought with a large enough effect; an effect the other way counts as inactive or inconclusive; further: nearly all actives have a fitted effect of over 65% in size). In short, it runs like this:
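Using 20nM recombinant human CYP3A4 in potassium phosphate (200mM), substrate Luciferin-PPXE at 25uM, luminescent luciferin detection followed a 60-min RT NADPH reaction; data scaled to 57 uM ketoconazole.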

The mark [12] stands for this setting: measured here: cell count channel max response.
[13] abbreviates: measured here: lipid channel max response.

SMILES strings stand for the structures. Where “and” joins values, the source holds several entries; their conditions need not be identical. Identical values can stand only once. Records with an inconclusive call do not appear. Calls of active or inactive are those of the source. Unless noted, the call rests on the fitted dose curve; in most records, active means well fitted curve in either direction with a large enough effect (not every such curve was filed as active); inconclusive means small, poorly fitted or top-dose-only effect, or another doubt; inactive means flat fitted curve, though single readings scatter.

Sequence of Cytochrome P450 1A2 (Homo sapiens) (P05177 whole entry, looked up): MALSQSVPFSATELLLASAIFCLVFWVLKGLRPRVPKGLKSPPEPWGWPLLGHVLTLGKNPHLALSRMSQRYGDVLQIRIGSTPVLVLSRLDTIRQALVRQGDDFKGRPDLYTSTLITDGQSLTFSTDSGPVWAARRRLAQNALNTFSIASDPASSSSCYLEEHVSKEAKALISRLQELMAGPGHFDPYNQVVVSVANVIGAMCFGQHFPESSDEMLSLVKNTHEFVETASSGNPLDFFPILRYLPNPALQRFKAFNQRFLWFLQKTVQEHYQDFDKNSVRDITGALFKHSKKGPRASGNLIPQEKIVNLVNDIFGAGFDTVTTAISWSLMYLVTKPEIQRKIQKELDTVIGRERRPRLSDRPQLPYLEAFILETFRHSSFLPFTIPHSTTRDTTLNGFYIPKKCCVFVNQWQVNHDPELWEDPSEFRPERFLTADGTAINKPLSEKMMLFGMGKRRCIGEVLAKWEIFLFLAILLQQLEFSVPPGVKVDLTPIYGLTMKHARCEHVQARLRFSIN
Sequence of 3',5'-cyclic-AMP phosphodiesterase 4B (Homo sapiens) (Q07343 whole entry, looked up): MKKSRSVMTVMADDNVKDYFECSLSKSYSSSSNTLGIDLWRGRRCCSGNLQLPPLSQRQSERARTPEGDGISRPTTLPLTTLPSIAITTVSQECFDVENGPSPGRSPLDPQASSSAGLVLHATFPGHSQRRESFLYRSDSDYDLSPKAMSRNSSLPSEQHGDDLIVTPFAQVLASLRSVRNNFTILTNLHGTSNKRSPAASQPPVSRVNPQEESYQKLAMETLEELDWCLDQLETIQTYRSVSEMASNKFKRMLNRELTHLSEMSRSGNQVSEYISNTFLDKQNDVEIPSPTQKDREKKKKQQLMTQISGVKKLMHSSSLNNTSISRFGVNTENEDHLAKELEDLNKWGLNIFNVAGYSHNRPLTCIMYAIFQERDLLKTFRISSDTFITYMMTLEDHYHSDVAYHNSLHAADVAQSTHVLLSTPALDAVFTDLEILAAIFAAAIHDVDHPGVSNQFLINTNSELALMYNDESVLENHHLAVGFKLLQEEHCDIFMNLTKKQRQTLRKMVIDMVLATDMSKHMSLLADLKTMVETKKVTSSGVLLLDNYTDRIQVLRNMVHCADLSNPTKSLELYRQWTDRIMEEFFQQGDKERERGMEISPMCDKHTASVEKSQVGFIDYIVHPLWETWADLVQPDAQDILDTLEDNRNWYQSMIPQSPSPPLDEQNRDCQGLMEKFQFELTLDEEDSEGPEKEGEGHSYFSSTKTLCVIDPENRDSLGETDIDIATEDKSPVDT
Sequence of Ubiquitin carboxyl-terminal hydrolase 1 (Homo sapiens) (O94782 whole entry, looked up): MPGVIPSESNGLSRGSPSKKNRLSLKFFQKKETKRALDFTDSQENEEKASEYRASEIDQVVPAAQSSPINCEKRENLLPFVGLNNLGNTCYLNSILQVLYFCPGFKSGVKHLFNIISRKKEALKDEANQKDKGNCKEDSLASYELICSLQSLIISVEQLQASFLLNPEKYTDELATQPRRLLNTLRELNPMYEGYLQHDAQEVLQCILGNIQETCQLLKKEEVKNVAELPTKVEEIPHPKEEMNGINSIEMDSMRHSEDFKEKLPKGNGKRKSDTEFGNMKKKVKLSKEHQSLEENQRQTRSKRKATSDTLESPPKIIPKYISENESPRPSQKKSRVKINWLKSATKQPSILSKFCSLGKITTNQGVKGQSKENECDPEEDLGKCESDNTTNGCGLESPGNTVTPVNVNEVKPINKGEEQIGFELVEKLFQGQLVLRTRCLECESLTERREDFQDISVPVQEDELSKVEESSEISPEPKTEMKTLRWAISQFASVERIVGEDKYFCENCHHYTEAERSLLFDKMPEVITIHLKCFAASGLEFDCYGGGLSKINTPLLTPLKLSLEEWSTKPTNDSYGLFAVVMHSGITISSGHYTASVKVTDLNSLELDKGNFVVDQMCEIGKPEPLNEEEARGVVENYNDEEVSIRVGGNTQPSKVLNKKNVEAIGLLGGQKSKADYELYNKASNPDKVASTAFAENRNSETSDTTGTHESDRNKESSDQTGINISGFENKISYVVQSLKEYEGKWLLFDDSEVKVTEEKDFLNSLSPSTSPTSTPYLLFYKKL
Sequence of Glucocorticoid receptor (Homo sapiens) (P04150 whole entry, looked up, the tested form may be a part): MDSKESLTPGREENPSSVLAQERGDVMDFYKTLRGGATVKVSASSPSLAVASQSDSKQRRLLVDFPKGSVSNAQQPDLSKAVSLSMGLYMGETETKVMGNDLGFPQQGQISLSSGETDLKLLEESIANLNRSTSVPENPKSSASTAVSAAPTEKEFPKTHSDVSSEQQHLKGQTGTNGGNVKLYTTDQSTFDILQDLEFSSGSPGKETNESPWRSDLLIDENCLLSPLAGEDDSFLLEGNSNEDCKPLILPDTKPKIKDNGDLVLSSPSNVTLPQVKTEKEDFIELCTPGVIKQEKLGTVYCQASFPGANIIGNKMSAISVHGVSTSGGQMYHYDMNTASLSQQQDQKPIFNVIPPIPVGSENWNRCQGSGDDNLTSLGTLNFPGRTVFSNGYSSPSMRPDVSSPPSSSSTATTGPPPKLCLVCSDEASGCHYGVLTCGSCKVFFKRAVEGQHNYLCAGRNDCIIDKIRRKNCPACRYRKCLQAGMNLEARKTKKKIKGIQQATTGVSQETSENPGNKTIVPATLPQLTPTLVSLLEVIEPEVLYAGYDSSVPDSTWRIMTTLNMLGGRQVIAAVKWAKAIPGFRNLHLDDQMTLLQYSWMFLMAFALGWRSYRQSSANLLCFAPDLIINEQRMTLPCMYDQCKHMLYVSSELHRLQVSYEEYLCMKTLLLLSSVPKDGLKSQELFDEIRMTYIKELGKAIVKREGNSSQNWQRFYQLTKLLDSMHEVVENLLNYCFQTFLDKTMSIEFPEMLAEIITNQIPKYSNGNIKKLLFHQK
Sequence of Cytochrome P450 3A4 (Homo sapiens) (P08684 whole entry, looked up): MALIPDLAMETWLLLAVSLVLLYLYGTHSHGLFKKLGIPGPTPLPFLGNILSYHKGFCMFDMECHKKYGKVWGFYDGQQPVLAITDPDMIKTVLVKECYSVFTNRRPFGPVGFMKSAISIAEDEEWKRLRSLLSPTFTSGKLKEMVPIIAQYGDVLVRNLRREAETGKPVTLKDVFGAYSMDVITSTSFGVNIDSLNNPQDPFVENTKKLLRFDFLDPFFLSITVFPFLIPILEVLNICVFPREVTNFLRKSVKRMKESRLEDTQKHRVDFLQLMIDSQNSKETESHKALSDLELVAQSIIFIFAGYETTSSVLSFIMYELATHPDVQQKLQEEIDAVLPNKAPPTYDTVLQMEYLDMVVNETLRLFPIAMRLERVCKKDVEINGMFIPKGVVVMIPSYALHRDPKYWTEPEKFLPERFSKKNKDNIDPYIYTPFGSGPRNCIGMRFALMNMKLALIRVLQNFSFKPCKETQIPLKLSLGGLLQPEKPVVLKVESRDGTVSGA

In the case of `CCN1C[C@@]2(COC)CC[C@H](OC)[C@]34[C@@H]1[C@]1(OCO[C@@]15C[C@@H](OC)C1C[C@H]3[C@H]5[C@@H]1OC)[C@H](O)[C@@H]24`, the outcome in experiment [1], in [4] and in experiment [7] was inactive. Moreover, the Potency result in experiment [2], in experiment [8] and in experiment [10] was “inactive” throughout. The values for the activity change, negative = inhibition in experiment [3] and in experiment [9] were -1.05% (inactive) and -0.879% (inactive), respectively. Besides, the Potency in experiment [5] and in experiment [6] was > 20.6 µM (inactive) throughout. Further, the max response was -14.7% in experiment [9] (setting [12]) and -15% in experiment [9] (setting [13]).

Consider `CN1[C@@H]2CCC[C@H]1CC(=O)C2`, for which the call in experiment [1], in experiment [4] and in experiment [7] was inactive. Further, the Potency entry in experiment [2], in experiment [8] and in [10] was “inactive” each time. Besides, the activity change, negative = inhibition in [3] was -4.22% (inactive); in experiment [9], -2.47% (inactive). The Potency in [5] and in experiment [6] was > 20.6 µM (inactive) in each case. In addition, the results for the max response in experiment [9] (setting [12]) and in experiment [9] (setting [13]) were -0.588% and -3.94%, respectively.

Consider `CC(C)C[C@H]1C(=O)N2CCC[C@@H]2[C@@]2(O)O[C@](NC(=O)[C@@H]3C=C4c5cccc6[nH]cc(c56)C[C@@H]4N(C)C3)(C(C)C)C(=O)N12`, for which the call in [1], in [4] and in experiment [7] was inactive. The Potency in experiment [2] was 12.6 µM (active); in experiment [5], > 20.6 µM (inactive); in experiment [6], > 20.6 µM (inactive); in experiment [10] it was 14.1 µM (active). The activity change, negative = inhibition in experiment [3] was -19.6% (inactive); in experiment [9], 1.16% (inactive). For the same molecule, the Potency result in experiment [11] was “inactive”. Further, the figures for the max response in experiment [9] (setting [12]) and in [9] (setting [13]) were -5.41% and -4.79%, respectively.

For the molecule `CN1CC[C@]2(C)c3cc(O)ccc3N(C)[C@@H]12`, the result in experiment [1], in experiment [4] and in experiment [7] was inactive. Also, the Potency in [2] was 15.8 µM (active) and 31.6 µM (active); in [5], > 46 µM (inactive) and > 20.6 µM (inactive); in [6] it was > 46 µM (inactive) and > 20.6 µM (inactive); in [10] it was 2.82 µM (active). In addition, the Potency entry in experiment [11] is “inactive”. In addition, the activity change, negative = inhibition in experiment [9] was -1.57% (inactive). The max response in experiment [9] (setting [12]) was -15.4%; in experiment [9] (setting [13]) it was -17.5%.

For `C[C@@]12CC(=O)[C@H]3[C@@H](CCC4=CC(=O)CC[C@]43C)[C@H]1CCC2=O`, the molecule was called inactive in experiment [1], in [4] and in experiment [7]. Further, the Potency result in experiment [2], in experiment [8] and in experiment [10] was “inactive” each time. Also, the figures for the activity change, negative = inhibition in experiment [3] and in [9] were 2.56% (inactive) and -2.03% (inactive), respectively. The Potency in experiment [5] and in experiment [6] was > 20.6 µM (inactive) each time. The max response is -10.7% in [9] (setting [12]) and -12.2% in experiment [9] (setting [13]).

On to `CN(C)[C@@H]1C(=O)C(C(N)=O)=C(O)[C@]2(O)C(=O)C3=C(O)c4c(O)cccc4[C@@](C)(O)[C@H]3[C@H](O)[C@@H]12`, for which the molecule was classed as inactive in [1], in [4] and in experiment [7]. Also, the Potency result in [2] and in experiment [8] was “inactive” each time. In addition, the activity change, negative = inhibition in [3] was -3.39% (inactive); in experiment [9], -0.12% (inactive). For the same molecule, the values for the max response in [9] (setting [12]) and in [9] (setting [13]) were -12.1% and -10.8%, respectively. Also, the Potency in experiment [10] is 31.6 µM (active).

As to `O=[N+]([O-])O[C@H]1CO[C@H]2[C@H]1OC[C@@H]2O[N+](=O)[O-]`, the outcome in experiment [1], in experiment [4] and in experiment [7] was inactive. The Potency result in experiment [2] and in experiment [8] was “inactive” each time. Also, the activity change, negative = inhibition was -5.68% (inactive) in experiment [3] and -2.81% (inactive) in [9]. Further, the Potency in experiment [5] and in experiment [6] was > 20.6 µM (inactive) throughout. Further, the max response was -2.42% in [9] (setting [12]) and -3.6% in experiment [9] (setting [13]).

Source of the values: PubChem BioAssay (NCATS).
